Drawing on PubChem BioAssay (EPA / NIEHS), this text covers outcome and AC50 for three molecules.

Read-out in assay [1]: Tumor necrosis factor receptor superfamily member 6 (Homo sapiens) (UniProt P25445)
The experiment in a line: LTEA_HepaRG_FAS: Life Technologies and Expression Analysis (LTEA) Assay for Fas cell surface death receptor (FAS) using HepaRG (AID 2283447). Conditions: mRNA level, 48 h; actives raise or lower the signal. The method in brief: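 FAS transcript level was measured by TaqMan qRT-PCR against three housekeeping genes after 48 h chemical exposure. Cells were HepaRG, 0.5% DMSO vehicle, with a top concentration of 100 uM and half-log dilutions over eight points, in duplicate.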

Read-out in assay [2]: Fatty acid synthase (Homo sapiens) (UniProt P49327)
The experiment in a line: LTEA_HepaRG_FASN: Life Technologies and Expression Analysis (LTEA) Assay for Fatty Acid Synthase (FASN) using HepaRG (AID 2283448). The settings on record: mRNA level, 48 h; actives raise or lower the signal. The method in brief:
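Cells were plated, cultured 48 h, switched to serum-free induction medium, then dosed in duplicate (max 100 uM, half-log dilutions, 0.5% DMSO) for 48 h. RNA was then isolated and FASN quantified by qRT-PCR.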

Read-out in assay [3]: Cyclin D2 (CCND2), CCND2 (gene 894)
As to the kind of experiment: LTEA_HepaRG_CCND2: Life Technologies and Expression Analysis (LTEA) Assay for Cyclin D2 (CCND2) using HepaRG (AID 2283449). Conditions: mRNA level, 48 h; actives raise or lower the signal. The method in brief: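 CCND2 transcript levels, quantified by qRT-PCR and normalised to three housekeeping genes, were fitted bidirectionally against 0.5% DMSO. HepaRG cultures were dosed 48 h in duplicate with an 8-point half-log series up to 100 uM.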

Read-out in assay [4]: Cyclin Dependent Kinase Inhibitor 1A (CDKN1A), CDKN1A (gene 1026)
The experiment in a line: LTEA_HepaRG_CDKN1A: Life Technologies and Expression Analysis (LTEA) Assay for Cyclin Dependent Kinase Inhibitor 1A (CDKN1A) using HepaRG (AID 2283450). Conditions: mRNA level, 48 h; actives raise or lower the signal. The method in brief:
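Read-out is CDKN1A mRNA by TaqMan qRT-PCR, normalized to three housekeeping genes and fitted in both directions against the DMSO baseline. Human HepaRG cells were treated 48 h with test chemicals up to 100 uM in half-log steps, 0.5% DMSO.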

Read-out in assay [5]: Cyclin D1 (CCND1), CCND1 (gene 595)
The experiment in a line: LTEA_HepaRG_CCND1: Life Technologies and Expression Analysis (LTEA) Assay for Cyclin D1 (CCND1) using HepaRG (AID 2283451). The settings on record: mRNA level, 48 h; actives raise or lower the signal. The method in brief:
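HepaRG plated 48 h, medium switched to serum-free induction medium, chemicals added in duplicate (top 100 uM, half-log steps, 0.5% DMSO) for 48 h, cells lysed, RNA measured by TaqMan qRT-PCR.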

Read-out in assay [6]: catalase (CAT), CAT (gene 847)
The experiment in a line: LTEA_HepaRG_CAT: Life Technologies and Expression Analysis (LTEA) Assay for catalase (CAT) using HepaRG (AID 2283452). The settings on record: mRNA level, 48 h; actives raise or lower the signal. The method in brief: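 Expression of CAT was quantified by TaqMan qRT-PCR with ACTB/GAPDH/POLR2A normalization after 48 h chemical exposure of HepaRG. Eight-point half-log series, top 100 uM, in 0.5% DMSO; gain or loss fitted against vehicle.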

Read-out in assay [7]: flavin-containing dimethylaniline monooxygenases 3 (FMO3), FMO3 (gene 2328)
As to the kind of experiment: LTEA_HepaRG_FMO3: Life Technologies and Expression Analysis (LTEA) Assay for flavin-containing dimethylaniline monooxygenases 3 (FMO3) using HepaRG (AID 2283453).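 As to AC50: differentiated human HepaRG liver cells in serum-free induction medium.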 Conditions: mRNA level, 48 h; actives raise or lower the signal. The method in brief:
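FMO3 transcript quantified by TaqMan qRT-PCR against three housekeeping genes after 48 h chemical exposure of HepaRG cells. Eight-point half-log series, top 100 uM, 0.5% DMSO vehicle; phenobarbital 1mM induction control; up- or down-regulation fitted.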

Read-out in assay [8]: Cytochrome P450 (CYP1A1), CYP1A1 (gene 1543)
As to the kind of experiment: LTEA_HepaRG_CYP1A1: Life Technologies and Expression Analysis (LTEA) Assay for Cytochrome P450 (CYP1A1) using HepaRG (AID 2283454). The settings on record: mRNA level, 48 h; actives raise or lower the signal. The method in brief:
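HepaRG, 48 h post-plating switched to serum-free induction medium; 8-pt conc-response (top 100 uM, half-log, 0.5% DMSO), duplicates, 48 h. Lysis in RLT, TaqMan qRT-PCR for CYP1A1; gain or loss vs DMSO.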

Read-out in assay [9]: CFLAR gene, CFLAR (gene 8837)
The experiment in a line: LTEA_HepaRG_CFLAR: Life Technologies and Expression Analysis (LTEA) Assay for CFLAR gene using HepaRG (AID 2283455). The settings on record: mRNA level, 48 h; actives raise or lower the signal. The method in brief:
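Transcript level by qRT-PCR (normalized to ACTB, GAPDH and POLR2A) after 48 h chemical exposure of HepaRG cells, top concentration 100 uM with half-log steps, 0.5% DMSO vehicle, duplicates; fitted bidirectionally against DMSO baseline.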

Read-out in assay [10]: Forkhead box O1 (FOXO1), FOXO1 (gene 2308)
As to the kind of experiment: LTEA_HepaRG_FOXO1: Life Technologies and Expression Analysis (LTEA) Assay for Forkhead box O1 (FOXO1) using HepaRG (AID 2283456). The settings on record: mRNA level, 48 h; actives raise or lower the signal. The method in brief: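 FOXO1 transcript quantified by qRT-PCR after 48 h chemical exposure (top 100 uM, half-log steps, 0.5% DMSO) of HepaRG cells, housekeeping-normalized (ACTB/GAPDH/POLR2A). Changes fitted in both directions relative to vehicle.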

Read-out in assay [11]: growth arrest and DNA damage 45 (GADD45A), GADD45A (gene 1647)
The experiment in a line: LTEA_HepaRG_GADD45A: Life Technologies and Expression Analysis (LTEA) Assay for growth arrest and DNA damage 45 (GADD45A) using HepaRG (AID 2283458). Conditions: mRNA level, 48 h; actives raise or lower the signal. The method in brief: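 Transcript induction or loss, quantified by TaqMan qRT-PCR against three housekeeping genes, is the read-out. HepaRG cells received chemicals for 48 h across eight half-log concentrations from 100 uM in 0.5% DMSO; gain and loss fitted relative to DMSO.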

Read-out in assay [12]: Forkhead box O3 (FOXO3), FOXO3 (gene 2309)
As to the kind of experiment: LTEA_HepaRG_FOXO3: Life Technologies and Expression Analysis (LTEA) Assay for Forkhead box O3 (FOXO3) using HepaRG (AID 2283459). The settings on record: mRNA level, 48 h; actives raise or lower the signal. The method in brief: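 FOXO3 transcript measured by qRT-PCR (normalized to ACTB, GAPDH, POLR2A) after 48 h exposure of HepaRG cells in serum-free induction medium. Duplicates, eight half-log concentrations up to 100 uM, 0.5% DMSO; gain or loss fitted against DMSO.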

Read-out in assay [13]: ABC Transporter (ABCB1), ABCB1 (gene 5243)
As to the kind of experiment: LTEA_HepaRG_ABCB1: Life Technologies and Expression Analysis (LTEA) Assay for ABC Transporter (ABCB1) using HepaRG (AID 2283460). Conditions: mRNA level, 48 h; actives raise or lower the signal. The method in brief: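 ABCB1 transcript level measured by TaqMan qRT-PCR against three housekeeping genes after 48 h chemical exposure of differentiated HepaRG cells. Top concentration 100 uM, half-log steps, eight points, 0.5% DMSO vehicle; bidirectional fit relative to DMSO.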

Read-out in assay [14]: growth arrest and DNA damage 45 (GADD45B), GADD45B (gene 4616)
The experiment in a line: LTEA_HepaRG_GADD45B: Life Technologies and Expression Analysis (LTEA) Assay for growth arrest and DNA damage 45 (GADD45B) using HepaRG (AID 2283461). The settings on record: mRNA level, 48 h; actives raise or lower the signal. The method in brief:
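HepaRG, ~100,000 cells/well, 48 h plating; serum-free induction medium; cpd 100 uM top, half-log x8, 0.5% DMSO, duplicate, 48 h; lysis in RLT, RNA isolation, qRT-PCR; norm ACTB/GAPDH/POLR2A; bidirectional fit vs DMSO.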

Read-out in assay [15]: ABC Transporter (ABCC3), ABCC3 (gene 8714)
The experiment in a line: LTEA_HepaRG_ABCC3: Life Technologies and Expression Analysis (LTEA) Assay for ABC Transporter (ABCC3) using HepaRG (AID 2283462). Conditions: mRNA level, 48 h; actives raise or lower the signal. The method in brief:
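Human HepaRG, 48 h dosing, 8-pt half-log series from 100 uM, 0.5% DMSO vehicle, duplicates. ABCC3 mRNA by TaqMan qRT-PCR, housekeeping-normalized; bidirectional curve fit vs DMSO.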

Read-out in assay [16]: Broad substrate specificity ATP-binding cassette transporter ABCG2 (Homo sapiens) (UniProt Q9UNQ0)
The experiment in a line: LTEA_HepaRG_ABCG2: Life Technologies and Expression Analysis (LTEA) Assay for ABC Transporter (ABCG2) using HepaRG (AID 2283465). The settings on record: mRNA level, 48 h; actives raise or lower the signal. The method in brief:
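ABCG2 transcript was quantified by TaqMan qRT-PCR against three housekeeping genes in HepaRG cells. Cells were treated in duplicate for 48 h across an 8-point half-log series up to 100 uM, with 0.5% DMSO vehicle. Gain or loss versus DMSO was fit.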

Assay [17] is described as follows: CEETOX_H295R_PROG: CeeTox H295R High-throughput Steroidogenesis Assay for Progesterone (PROG) (AID 2283442).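 Also: human H295R adrenal cells primed with 10 µM forskolin before dosing; progesterone secreted into medium by H295R cells measured by HPLC-MS/MS.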 The settings on record: actives raise or lower the signal. The method in brief:
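Steps: seed H295R cells and let them adhere overnight; prime 48 h with 10 uM forskolin; dose with compound in DMSO at 0.1% final for 48 h; extract medium steroids with MTBE; measure progesterone by LC-MS/MS. MTT viability was run in the same wells.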

A short description of assay [18]: CEETOX_H295R_TESTO: CeeTox H295R High-throughput Steroidogenesis Assay for Testosterone (TESTO) (AID 2283457).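 Also: cells exposed to chemicals for 48 h before medium collection.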 Conditions: actives raise or lower the signal. The method in brief: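 H295R, passage ≤10, 48 h dosing; media extracted with MTBE → HPLC-MS/MS for testosterone; 7-pt standard curve sets LLOQ/ULOQ; bidirectional fit vs DMSO; MTT viability same wells.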
Read-out in assay [19]: ABC Transporter (ABCB11), ABCB11 (gene 8647)
As to the kind of experiment: LTEA_HepaRG_ABCB11: Life Technologies and Expression Analysis (LTEA) Assay for ABC Transporter (ABCB11) using HepaRG (AID 2283463). Conditions: mRNA level, 48 h; actives raise or lower the signal. The method in brief: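 ABCB11 transcript levels quantified by TaqMan qRT-PCR against three housekeeping genes after 48 h chemical exposure of HepaRG cultures. Concentrations up to 100 uM in half-log steps, 0.5% DMSO vehicle; both induction and suppression scored.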

Read-out in assay [20]: ABC Transporter (ABCC2), ABCC2 (gene 1244)
The experiment in a line: LTEA_HepaRG_ABCC2: Life Technologies and Expression Analysis (LTEA) Assay for ABC Transporter (ABCC2) using HepaRG (AID 2283464). The settings on record: mRNA level, 48 h; actives raise or lower the signal. The method in brief:
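HepaRG, 48 h post-plating; serum-free induction medium; cpd 8-pt, 100 uM top, half-log, 0.5% DMSO, duplicate, 48 h. Readout: ABCC2 mRNA by qRT-PCR, norm. ACTB/GAPDH/POLR2A. Bidirectional fit vs DMSO baseline.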

Calls of active or inactive are those of the source. The calls were made as follows: active = hit-call score of the fitted dose curve at least 0.9, where 1 is the maximum; inactive = score below 0.9.

Chain of Broad substrate specificity ATP-binding cassette transporter ABCG2 (Homo sapiens) (Q9UNQ0 whole entry, looked up): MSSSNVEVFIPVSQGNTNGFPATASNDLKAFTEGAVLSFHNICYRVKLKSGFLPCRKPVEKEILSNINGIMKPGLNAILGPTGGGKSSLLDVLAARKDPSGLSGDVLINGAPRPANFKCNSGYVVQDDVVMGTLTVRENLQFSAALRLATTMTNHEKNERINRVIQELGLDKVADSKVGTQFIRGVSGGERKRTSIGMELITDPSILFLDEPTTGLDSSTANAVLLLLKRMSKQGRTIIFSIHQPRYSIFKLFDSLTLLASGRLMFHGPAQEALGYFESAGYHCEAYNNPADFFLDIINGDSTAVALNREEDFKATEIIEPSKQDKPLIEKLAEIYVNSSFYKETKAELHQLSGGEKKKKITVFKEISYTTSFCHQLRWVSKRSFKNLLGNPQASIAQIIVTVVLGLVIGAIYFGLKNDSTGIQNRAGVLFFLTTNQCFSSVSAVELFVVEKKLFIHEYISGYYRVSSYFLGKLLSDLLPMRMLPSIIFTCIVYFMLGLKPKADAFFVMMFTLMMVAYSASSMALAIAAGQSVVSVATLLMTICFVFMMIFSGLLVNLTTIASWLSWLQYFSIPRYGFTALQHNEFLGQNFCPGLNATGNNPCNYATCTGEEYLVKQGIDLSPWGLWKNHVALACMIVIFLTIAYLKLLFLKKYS
Chain of Fatty acid synthase (Homo sapiens) (P49327 whole entry, looked up): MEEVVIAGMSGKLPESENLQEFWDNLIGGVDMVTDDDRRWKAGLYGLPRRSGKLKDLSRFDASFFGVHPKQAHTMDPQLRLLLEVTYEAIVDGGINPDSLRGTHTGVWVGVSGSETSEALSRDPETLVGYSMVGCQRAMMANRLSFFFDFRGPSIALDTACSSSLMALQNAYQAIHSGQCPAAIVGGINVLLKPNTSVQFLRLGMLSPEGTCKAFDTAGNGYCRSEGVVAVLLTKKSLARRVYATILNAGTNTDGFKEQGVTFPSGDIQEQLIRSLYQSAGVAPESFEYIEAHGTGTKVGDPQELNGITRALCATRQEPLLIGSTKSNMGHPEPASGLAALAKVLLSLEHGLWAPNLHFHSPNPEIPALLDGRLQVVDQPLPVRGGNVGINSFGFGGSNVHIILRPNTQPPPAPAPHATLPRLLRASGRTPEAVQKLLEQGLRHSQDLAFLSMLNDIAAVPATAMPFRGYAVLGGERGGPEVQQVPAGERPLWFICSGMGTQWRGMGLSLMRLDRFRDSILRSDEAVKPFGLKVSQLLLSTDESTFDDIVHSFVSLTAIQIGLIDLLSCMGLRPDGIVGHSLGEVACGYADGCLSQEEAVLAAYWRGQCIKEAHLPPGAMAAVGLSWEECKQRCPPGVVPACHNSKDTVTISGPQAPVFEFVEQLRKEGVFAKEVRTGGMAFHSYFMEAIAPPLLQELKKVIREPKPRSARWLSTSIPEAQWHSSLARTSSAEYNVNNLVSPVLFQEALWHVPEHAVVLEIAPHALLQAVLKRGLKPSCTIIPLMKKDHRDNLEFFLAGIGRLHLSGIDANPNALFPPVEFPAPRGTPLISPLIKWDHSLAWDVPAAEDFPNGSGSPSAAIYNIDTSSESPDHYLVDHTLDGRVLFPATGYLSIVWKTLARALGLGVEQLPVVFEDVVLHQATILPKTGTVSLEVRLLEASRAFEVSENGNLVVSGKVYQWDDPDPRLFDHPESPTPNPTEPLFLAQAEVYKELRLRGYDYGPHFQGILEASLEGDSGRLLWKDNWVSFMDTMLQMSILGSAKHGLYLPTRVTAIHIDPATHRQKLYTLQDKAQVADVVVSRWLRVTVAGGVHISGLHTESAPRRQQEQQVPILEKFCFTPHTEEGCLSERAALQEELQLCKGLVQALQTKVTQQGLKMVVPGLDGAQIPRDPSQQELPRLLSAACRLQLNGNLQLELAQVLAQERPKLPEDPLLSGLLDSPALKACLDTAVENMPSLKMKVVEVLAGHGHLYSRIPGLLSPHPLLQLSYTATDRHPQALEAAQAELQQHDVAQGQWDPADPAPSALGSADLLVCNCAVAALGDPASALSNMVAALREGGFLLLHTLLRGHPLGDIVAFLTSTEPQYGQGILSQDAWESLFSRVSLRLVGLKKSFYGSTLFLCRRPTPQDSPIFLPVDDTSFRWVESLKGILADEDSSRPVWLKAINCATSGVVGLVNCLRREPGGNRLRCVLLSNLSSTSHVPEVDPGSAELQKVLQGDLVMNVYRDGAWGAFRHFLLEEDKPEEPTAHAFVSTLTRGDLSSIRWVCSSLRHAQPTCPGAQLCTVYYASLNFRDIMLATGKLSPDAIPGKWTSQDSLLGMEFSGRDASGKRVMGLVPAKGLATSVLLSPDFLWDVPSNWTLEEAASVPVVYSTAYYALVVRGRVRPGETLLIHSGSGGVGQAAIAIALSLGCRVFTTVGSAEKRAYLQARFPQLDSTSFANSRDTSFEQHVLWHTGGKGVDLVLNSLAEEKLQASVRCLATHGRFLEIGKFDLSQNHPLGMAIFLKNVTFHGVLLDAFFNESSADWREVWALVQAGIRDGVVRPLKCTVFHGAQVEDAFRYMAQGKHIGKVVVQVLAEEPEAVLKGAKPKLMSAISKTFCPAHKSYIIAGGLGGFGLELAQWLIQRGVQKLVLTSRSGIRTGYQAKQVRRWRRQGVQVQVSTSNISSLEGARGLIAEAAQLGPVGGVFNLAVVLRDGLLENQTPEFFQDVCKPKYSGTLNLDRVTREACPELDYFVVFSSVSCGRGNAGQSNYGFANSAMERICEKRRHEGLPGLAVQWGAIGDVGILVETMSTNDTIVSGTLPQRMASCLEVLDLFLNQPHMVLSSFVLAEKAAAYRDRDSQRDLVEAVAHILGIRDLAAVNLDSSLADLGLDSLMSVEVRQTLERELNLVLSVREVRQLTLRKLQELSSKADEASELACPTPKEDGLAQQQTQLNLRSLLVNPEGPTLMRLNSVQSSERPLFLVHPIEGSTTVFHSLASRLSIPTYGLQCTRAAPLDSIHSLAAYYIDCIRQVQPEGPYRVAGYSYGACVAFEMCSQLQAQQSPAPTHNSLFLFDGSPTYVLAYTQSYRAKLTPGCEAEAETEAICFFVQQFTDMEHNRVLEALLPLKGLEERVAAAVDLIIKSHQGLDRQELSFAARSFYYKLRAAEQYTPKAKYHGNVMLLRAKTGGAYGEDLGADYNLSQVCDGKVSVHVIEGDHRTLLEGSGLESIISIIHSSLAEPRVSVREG

Regarding `CN[C@H]1CC[C@@H](c2ccc(Cl)c(Cl)c2)c2ccc(S(N)(=O)=O)cc21`, the result in [1], in [2], in assay [3], in assay [4], in [5] and in assay [9] was inactive. Further, the result in [10], in [11], in [12] and in assay [16] was inactive. The AC50 is 50 µM (active) in [6]; 34.1 µM (active) in assay [7]; 76.5 µM (active) in [8]; 89.3 µM (active) in [13]; 80.4 µM (active) in assay [14]; 12.6 µM (active) in assay [15].

With `Cc1nc(-c2ccc3c(c2)CCN(CCC2CCC(NC(=O)/C=C/c4ccc(F)cc4)CC2)CC3)no1` (configuration not stated), the AC50 was 0.0391 µM (active) in assay [17], 23.2 µM (active) in assay [8] and 0.248 µM (active) in assay [18]. The call in assay [1], in assay [2], in assay [3], in assay [4], in [5] and in assay [6] was inactive. In addition, the molecule was called inactive in assay [7], in assay [10], in assay [11], in assay [12], in [13] and in assay [14]. Besides, the molecule was classed as inactive in assay [15], in assay [19], in assay [20] and in [16].

In the case of `Clc1cc(Cl)c(Cl)cc1Cl`, the molecule was called inactive in assay [1], in [2], in assay [3], in assay [4], in [5] and in assay [6]. For the same molecule, the molecule was called inactive in assay [7], in [9], in assay [10], in [11], in assay [12] and in assay [13]. Further, the result in assay [14], in [15], in assay [19] and in assay [16] was inactive. Besides, in assay [8], the AC50 is 50 µM (active).

By AC50 is commonly meant the concentration giving half of the maximal activity seen.
